# Test results as given in PubChem BioAssay (Tox21).
# Values joined by “and” are separate entries in the source; they are usually repeats but may differ in a detail not shown here. Identical values can stand only once. Values without a mark were called inactive. Records with an inconclusive call do not appear. Where a call stands in place of a potency, no number is given. Active and inactive are the calls of the source. Calls come from the whole dose curve; as a rule, active = well fitted curve in the direction sought with a large enough effect in the repeat runs; inconclusive = weak or mixed curves; inactive = no such curve, though single readings can be large; an effect the other way counts as inactive or inconclusive.
# Legend:
# [1] = A CellTox Green Cytotoxicity Assay to monitor cytotoxicity in HEK293 cells - 32 hour (AID 1224881); note: nearly all actives have a fitted effect of over 40% in size; note: potency is the fitted concentration of half-maximal effect
# Method in brief: (§1)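 HEK293 cells, 600/well, were preincubated 5 hours and then exposed to compounds at 37 C for up to 40 hours. A cell-impermeant cyanine dye staining dead-cell DNA was read by fluorescence at 0, 8, 16, 24, 32 and 40 h time points.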
# [2] = A CellTox Green Cytotoxicity Assay to monitor cytotoxicity in HepG2 cells - 0 hour (AID 1224882); note: nearly all actives have a fitted effect of over 35% in size
# Method in brief: (§2)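 HepG2 cells, 600/well, preincubated 5 h with CellTox Green dye, then exposed to Tox21 compounds in DMSO at 37 C for up to 40 h. Dead-cell DNA fluorescence read at the indicated time point.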
# [3] = A CellTox Green Cytotoxicity Assay to monitor cytotoxicity in HepG2 cells - 32 hour (AID 1224883); note: nearly all actives have a fitted effect of over 50% in size; note: potency is the fitted concentration of half-maximal effect
# Method in brief: as §2
# [4] = qHTS RealTime-Glo MT Cell Viability Assay in HepG2 cells - 16 hour (AID 1224885); note: nearly all actives have a fitted effect of over 50% in size; note: potency is the fitted concentration of half-maximal effect
# Method in brief: (§3)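 Luminescence read-out: viable HepG2 cells reduce a prosubstrate to a NanoLuc substrate, giving a signal proportional to live cell number. Reads taken at 0, 8, 16, 24, 32 and 40 h of compound exposure at 37 C.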
# [5] = qHTS RealTime-Glo MT Cell Viability Assay in HEK293 cells - 24 hour (AID 1224886); note: nearly all actives have a fitted effect of over 50% in size; note: potency is the fitted concentration of half-maximal effect
# Method in brief: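 Nonlytic real-time viability readout: viable cells convert prosubstrate to NanoLuc substrate, giving luminescence proportional to live cell number. HEK293, 600 cells/well, compound added after 5 h, continuous culture at 37 C.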
# [6] = A CellTox Green Cytotoxicity Assay to monitor cytotoxicity in HEK293 cells - 16 hour (AID 1224888); note: nearly all actives have a fitted effect of over 35% in size; note: potency is the fitted concentration of half-maximal effect
# Method in brief: as §1
# [7] = qHTS RealTime-Glo MT Cell Viability Assay in HepG2 cells - 0 hour (AID 1224889); note: nearly all actives have a fitted effect of over 50% in size; note: potency is the fitted concentration of half-maximal effect
# Method in brief: as §3
# [8] = A CellTox Green Cytotoxicity Assay to monitor cytotoxicity in HepG2 cells - 8 hour (AID 1224890); note: nearly all actives have a fitted effect of over 45% in size; note: potency is the fitted concentration of half-maximal effect
# Method in brief: as §2
# [9] = qHTS RealTime-Glo MT Cell Viability Assay in HEK293 cells - 8 hour (AID 1224887); note: nearly all actives have a fitted effect of over 50% in size; note: potency is the fitted concentration of half-maximal effect
# Method in brief: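 600 cells/well were plated with the nonlytic NanoLuc/prosubstrate reagent, pre-incubated 5 h, then given 23 nL of compound in DMSO. Incubation at 37 C for 40 h, with luminescence from viable-cell-reduced substrate read repeatedly from 0 h.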
# [10] = A CellTox Green Cytotoxicity Assay to monitor cytotoxicity in HEK293 cells - 8 hour (AID 1224884); note: nearly all actives have a fitted effect of over 35% in size
# Method in brief: as §1
Structure (SMILES),Potency [1],Potency [2],Potency [3],Potency [4],Potency [5],Potency [6],Potency [7],Potency [8],Potency [9],Potency [10]
CC(C)C(Nc1ccc(C(F)(F)F)cc1Cl)C(=O)OC(C#N)c1cccc(Oc2ccccc2)c1 (stereo not drawn),inactive,inactive,inactive,inactive,inactive,inactive,inactive,inactive,,
CCCCCCCc1ccc(O)cc1,43.6 µM (active),inactive,21.9 µM (active),inactive,12.3 µM (active),43.6 µM (active),inactive,24.5 µM (active),6.17 µM (active),
CNC(=O)CSP(=O)(OC)OC,inactive,inactive,inactive,inactive,inactive,inactive,inactive,inactive,inactive,
c1ccc2c(c1)cc1ccc3cccc4ccc2c1c34,inactive,inactive,7.05 µM (active),inactive,,inactive,inactive,,,
[C-]1=CC=CC1.[Cl][Zr+2][Cl].c1cc[cH-]c1,inactive,inactive,inactive,,,inactive,inactive,,,inactive
O=c1[nH]c(Cl)c(Cl)cc1Cl,inactive,inactive,inactive,inactive,inactive,inactive,inactive,,inactive,
C=Cc1cccc(CCl)c1,inactive,inactive,inactive,inactive,inactive,,inactive,,inactive,
CC(C)Br,inactive,inactive,inactive,inactive,inactive,inactive,,inactive,,
CCCCON=O,inactive,inactive,inactive,inactive,inactive,inactive,inactive,inactive,inactive,
ClSC(Cl)(Cl)Cl,inactive,inactive,inactive,inactive,inactive,inactive,inactive,inactive,inactive,
CC(C)c1c(CN(C)C(C)Cc2ccccc2)n(C)n(-c2ccccc2)c1=O (stereo not drawn),inactive,inactive,inactive,inactive,,inactive,,,,
C1=CCC=C1,inactive,inactive,inactive,,,inactive,inactive,inactive,inactive,inactive
Oc1cc(Cl)cc(Cl)c1,49.5 µM (active),inactive,inactive,inactive,,,inactive,inactive,,inactive
CCCCC/C=C\C/C=C\C/C=C\C/C=C\CCCC(=O)NCC(=O)O,inactive,inactive,inactive,inactive,inactive,inactive,inactive,inactive,inactive,
CSC1=N[C@@](C)(c2ccccc2)C(=O)N1Nc1ccccc1,inactive,inactive,inactive,inactive,inactive,inactive,inactive,inactive,inactive,
O=C1C(Cl)=C(Cl)C(=O)C(Cl)=C1Cl,21.8 µM (active) and 21.9 µM (active),inactive,21.8 µM (active) and 19.5 µM (active),,24.5 µM (active) and 21.9 µM (active),inactive,9.74 µM (active) and 12.3 µM (active),,21.8 µM (active),inactive
Brc1cccc(-c2ccccc2)c1,49.3 µM (active),inactive,inactive,inactive,inactive,,inactive,inactive,inactive,
CSC(=O)c1c(C(F)F)nc(C(F)(F)F)c(C(=O)SC)c1CC(C)C,inactive,inactive,inactive,inactive,,inactive,inactive,inactive,inactive,
Cc1ccn2nc(S(=O)(=O)Nc3c(F)cccc3F)nc2n1,inactive,inactive,inactive,inactive,inactive,inactive,inactive,,inactive,
O=C(NC(=O)c1c(F)cccc1F)Nc1ccc(Oc2ccc(C(F)(F)F)cc2Cl)cc1F,inactive,inactive,inactive,inactive,24.5 µM (active),inactive,inactive,inactive,,
Fc1ccc(C(OCCN2CCN(CCCc3ccccc3)CC2)c2ccc(F)cc2)cc1,23.9 µM (active),inactive,23.9 µM (active),23.9 µM (active),9.52 µM (active),21.3 µM (active),inactive,23.9 µM (active),16.9 µM (active),
COP(=S)(NC(C)C)Oc1ccc(C)cc1[N+](=O)[O-] (stereo not drawn),inactive,inactive,inactive,inactive,inactive,inactive,inactive,inactive,inactive,
CCCC[N+]1(C)CCCC1 (tested in a mixture with another compound),inactive,inactive,inactive,inactive,inactive,inactive,inactive,inactive,inactive,
Nc1cc(Cl)ccc1Cl,inactive,inactive,inactive,inactive,inactive,inactive,inactive,inactive,inactive,
CC[C@H](C)[C@H]1O[C@]2(C=C[C@@H]1C)C[C@@H]1C[C@@H](C/C=C(\C)[C@@H](O[C@H]3C[C@H](OC)[C@@H](O[C@H]4C[C@H](OC)[C@@H](NC)[C@H](C)O4)[C@H](C)O3)[C@@H](C)/C=C/C=C3\CO[C@@H]4[C@H](O)C(C)=C[C@@H](C(=O)O1)[C@]34O)O2,12.3 µM (active),inactive,11 µM (active),12.3 µM (active),5.49 µM (active),15.5 µM (active),inactive,17.4 µM (active),8.71 µM (active),

Structure (SMILES),Potency [1],Potency [2],Potency [3],Potency [4],Potency [5],Potency [6],Potency [7],Potency [8],Potency [9],Potency [10]
Cc1cc2c3c(c1)C(c1ccccc1)=N[C@@H](NC(=O)c1ccncc1)C(=O)N3CC2,inactive,inactive,inactive,inactive,inactive,inactive,,inactive,inactive,
CO/N=C(/C1=NOCCO1)c1ccccc1Oc1ncnc(Oc2ccccc2Cl)c1F,inactive,inactive,inactive,,inactive,inactive,inactive,inactive,inactive,inactive
C[C@H]1[C@H](c2ccc(Cl)cc2)SC(=O)N1C(=O)NC1CCCCC1,inactive,inactive,inactive,inactive,43.6 µM (active),inactive,inactive,inactive,38.9 µM (active),
COP(=O)(OC)Oc1ccc([N+](=O)[O-])cc1,inactive,inactive,inactive,inactive,inactive,inactive,inactive,,inactive,
CC(C)[C@@H](Nc1ccc(C(F)(F)F)cc1Cl)C(=O)OC(C#N)c1cccc(Oc2ccccc2)c1 (stereo partly drawn),inactive,inactive,inactive,inactive,inactive,inactive,inactive,inactive,,
Clc1ccc(C(Cl)(Cl)Cl)cc1Cl,33.9 µM (active),inactive,47.9 µM (active),,33.9 µM (active),38.1 µM (active),inactive,47.9 µM (active),30.2 µM (active),
CCCCC(CC)COC(=O)c1ccccc1C(=O)OCC(CC)CCCC (stereo not drawn),inactive,inactive,inactive,inactive,inactive,inactive,inactive,inactive,inactive,
CCC(C)Nc1c([N+](=O)[O-])cc(C(C)(C)C)cc1[N+](=O)[O-] (stereo not drawn),inactive,inactive,inactive,inactive,inactive,inactive,inactive,,,
Cc1ccc(C)c2ccccc12,38.9 µM (active),inactive,inactive,inactive,inactive,,inactive,inactive,,
CSSC,inactive,inactive,inactive,inactive,,inactive,inactive,,inactive,
CC(C)NCC(O)c1ccccc1Cl (stereo not drawn),inactive,inactive,inactive,inactive,inactive,inactive,inactive,inactive,inactive,
COC(=O)C(C)N(C(=O)c1ccco1)c1c(C)cccc1C (stereo not drawn),inactive,inactive,,inactive,inactive,inactive,inactive,inactive,inactive,inactive
[O]=[Cr](=[O])([OH])[O][Cr](=[O])(=[O])[OH],inactive,inactive,12.4 µM (active),,12.4 µM (active) and 6.9 µM (active),inactive,inactive,inactive,,
O.O.O.O=C([O-])[C@H]([O-])[C@@H]([O-])C(=O)[O-].O=C([O-])[C@H]([O-])[C@@H]([O-])C(=O)[O-].[K+].[K+].[Sb+3].[Sb+3],inactive,inactive,,,,inactive,inactive,inactive,inactive,
Nc1ccc(N=Nc2ccccc2)cc1,inactive,inactive,,,,inactive,inactive,inactive,,inactive
c1ccc(N=NNc2ccccc2)cc1,50.7 µM (active) and 43.6 µM (active),inactive,,,inactive,inactive,inactive,inactive,50.7 µM (active),inactive
CC[C@]1(O)CC[C@H]2[C@@H]3CCC4=CCCC[C@@H]4[C@H]3CC[C@@]21C,inactive,inactive,,inactive,,inactive,inactive,inactive,inactive,inactive
Cc1cc(C2CC2)nc(Nc2ccccc2)n1,inactive,inactive,,,24.5 µM (active),inactive,inactive,,21.9 µM (active),
COc1ccc2[nH]cc(CCN(C(C)C)C(C)C)c2c1,inactive,inactive,,inactive,inactive,inactive,inactive,inactive,inactive,inactive
CNC(=O)O/N=C(\C)C(C)S(C)(=O)=O (stereo not drawn),inactive,inactive,,inactive,inactive,inactive,inactive,,inactive,
CCC(OC(C)=O)C(CC(C)NC)(c1ccccc1)c1ccccc1 (stereo not drawn),62.2 µM (active),inactive,55.4 µM (active),,55.4 µM (active),62.2 µM (active),,,,
Cc1nn(-c2cc(NS(C)(=O)=O)c(Cl)cc2Cl)c(=O)n1C(F)F,inactive,,inactive,inactive,inactive,inactive,inactive,inactive,inactive,inactive
CCOP(=S)(NC(C)C)Oc1ccccc1C(=O)OC(C)C (stereo not drawn),inactive,inactive,inactive,,,inactive,inactive,inactive,,
COC(=O)/C=C(\C)OP(=O)(OC)OC,inactive,,inactive,inactive,inactive,inactive,inactive,inactive,inactive,inactive
CCOP(=O)(OCC)Oc1cc(C)nc(C(C)C)n1,inactive,,inactive,inactive,inactive,inactive,inactive,,inactive,inactive
